Compounds without any hit were thinned out: in the full panel of roughly 83,000, 20% have a hit.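 Each cell line was grown in a 96-well plate and treated with one concentration of compound for 48 hours. Values below 10 were considered active.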 The source made the active and inactive calls.
Each compound was assayed on SW-620 colon (assay: NCI-60 one-dose screen, 48 h (100 = growth as untreated, 0 = no growth, -100 = all killed)). Conditions: 10 µM unless noted.
In the case of `COc1ccc(/C=N/NC(=O)CSc2nc(-c3cnccn3)cc(-c3cccs3)c2C#N)cc1OC`, the growth is reported as 60.8% (inactive). With `O=c1c2cc(-c3ccc(F)cc3F)ccc2n(O)c(=O)n1-c1cccc(C(F)(F)F)c1` the growth was 16.3% (inactive). In the case of `C#C[C@]1(O)CC[C@H]2[C@@H]3CC=C4c5sc(Nc6ncccc6C)nc5CC[C@]4(C)[C@H]3CC[C@@]21C`, the growth is reported as -40.9% (active). For `CCCCCc1ccc(S(=O)(=O)Nc2cc(-c3csc(N)n3)ccc2OC)cc1`, the growth was 110% (inactive). For `O=c1oc2ccc(-c3ccc(F)cc3F)cc2c(=O)n1-c1ccc(Br)cc1F`, the growth was 79.3% (inactive).

Each compound was assayed on MCF7 breast in the same assay as above. Conditions: 10 µM unless noted.
For `C#C[C@]1(O)CC[C@H]2[C@@H]3CC=C4c5sc(NCc6ccccc6)nc5CC[C@]4(C)[C@H]3CC[C@@]21C`, the growth was 21.7% (inactive). For `Cn1cc(-c2cc3ncnc(Nc4ccc(NC(=O)Nc5cc(C(C)(C)C)on5)cc4)c3s2)cn1`, the growth was 18.5% (inactive). With `CCc1cccc2c3c(sc12)C(c1ccc(F)cc1)C(C#N)=C(/N=C/c1ccc(Cl)cc1)O3` (stereo not drawn) the growth was 14% (inactive). In the case of `C1=CC(c2nn3c(-c4ccccc4)nnc3s2)=Cc2ccccc2O1`, the growth is reported as 30.7% (inactive). With `Cc1ccc(-c2csc(N/N=C/c3cccs3)n2)cc1` the growth was 70.8% (inactive). `C#C[C@]1(O)CC[C@H]2[C@@H]3CC=C4c5sc(Nc6ccc(C)cn6)nc5CC[C@]4(C)[C@H]3CC[C@@]21C` was tested, and the growth was -68.9% (active). With `COC(=O)c1ccc(NC2=C(Cl)C(=O)c3nc(C)ccc3C2=O)cc1` the growth was 30.5% (inactive). `CCCCCN1C(=O)/C(=c2\sc3n(c2=O)C2C(NN=3)N(CC)C(=O)N2CC)c2cccc(C)c21` (stereo not drawn) was tested, and the growth was 18.2% (inactive).
